Assay results published in PubChem BioAssay (NCI).
Values joined by “and” are separate entries in the source; they are usually repeats but may differ in a detail not shown here. Identical values can stand only once. This is part of a sample that, as a whole, favours compounds with a hit. Of some 83,000 tested, about 20% had one in any assay.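 Growth was measured after 48 h exposure to one concentration of compound in 96-well plates. Values under 10 count as active.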 Values without a mark were called inactive. Active and inactive are the calls of the source.

Each molecule was assayed on MDA-MB-468 breast (assay: NCI-60 one-dose screen, 48 h (100 = growth as untreated, 0 = no growth, -100 = all killed)). Conditions: 10 µM unless noted.

Question: For `NS(=O)(=O)c1ccc(NC2=C(Cl)C(=O)c3ccccc3C2=O)cc1`, which growth is on record?
Answer: -67% (active)

Question: For `COc1ccc(-c2nn(-c3cccc(NC(=O)Nc4cc(C(F)(F)F)cc(C(F)(F)F)c4)c3)cc2-c2ccncc2)cc1Cl`, which growth is on record?
Answer: 17.7%

Question: With `O=C(/C=C/c1ccccc1)N(C1CCCCC1)C1CCCCC1` as the molecule, how does the growth read?
Answer: 72.4%

Question: For `O=C(Nc1ccc(C2=NCCCN2)cc1)Nc1ccc(C2=NCCCN2)cc1`, which growth is on record?
Answer: 42.2%

Question: For `CC(C)(O)c1cccc(F)c1`, which growth is on record?
Answer: 93.8%

Question: `Nc1nc(-c2ccccc2Cl)cc(-c2ccc(Cl)cc2Cl)n1` was tested. Which growth did it give?
Answer: 18.6%

Question: For `COc1ccc(C(=O)C/C(=C\c2ccc(Cl)cc2)C(=O)NCc2ccccc2)cc1`, which growth is on record?
Answer: 69.7%

Question: Which growth does the source give for `O=C(Nc1cc(F)cc2cccnc12)c1cnc(N2CCOCC2)cn1` here?
Answer: 18.5%

Question: How did the growth turn out when `OCCNc1nc(Nc2ccc(C3=NN(c4cc(Cl)cc(Cl)c4)C(c4ccc(C(F)(F)F)cc4)C3)cc2)nc(N2CCOCC2)n1` (stereo unspecified) was run?
Answer: 66.7%

Question: Which growth does the source give for `COc1cc2cc(NCc3ccc(Cl)cc3)nc(C)c2cc1OC` here?
Answer: 63.4%

Question: Which growth does the source give for `CC1(C)CC[C@]2(C(=O)N3CCNCC3)CC[C@]3(C)C(=CC[C@@H]4[C@@]5(C)CCC(=O)C(C)(C)[C@@H]5CC[C@]43C)[C@@H]2C1` here?
Answer: 105%

Question: With `CCN(CC)CCNc1ccc([N+](=O)[O-])c2sc3ccccc3c(=O)c12` as the molecule, how does the growth read?
Answer: 1.4% (active)

Question: With `COc1cc(Nc2ncc3c(n2)-c2ccc(Cl)cc2C(c2c(F)cccc2OC)=NC3)ccc1C(=O)O` as the molecule, how does the growth read?
Answer: 61.9%

Question: Which growth does the source give for `N#Cc1nn(-c2ccccn2)c(N)c1C#N` here?
Answer: 116%

Question: With `O=C(C[n+]1ccn(CC(OCc2ccc(Cl)cc2Cl)c2ccc(Cl)cc2Cl)c1)c1ccc(F)cc1` (stereo unspecified) as the molecule, how does the growth read?
Answer: -77.2% (active)

Question: How did the growth turn out when `C[C@H]1[C@@H]2[C@H]3CC[C@@H]4[C@@]5(C)Cc6c([nH]c7ccccc67)C(C)(C)[C@@H]5CC[C@@]4(C)[C@]3(C)CC[C@]23CO[C@]1(C)[C@@H](C(=O)/C=C/c1ccccn1)C3` was run?
Answer: 99.3%

Question: With `O=C(CCc1nnc2sc(-c3ccc(Cl)cc3Cl)nn12)c1nc2ncccc2[nH]1` as the molecule, how does the growth read?
Answer: -66% (active)

Question: For `Clc1cccc(/C=N/Nc2nc(N/N=C/c3cccc(Cl)c3)nc(N3CCCCC3)n2)c1`, which growth is on record?
Answer: 76.3%

Question: How did the growth turn out when `C=C1c2c(Cl)ccc(O)c2C(O)=C2C(=O)[C@]3(O)C(O)=C(C(N)=O)C(=O)[C@@H](N(C)C)[C@@H]3[C@@H](O)[C@H]12` was run?
Answer: -4.52% (active)

Question: Which growth does the source give for `Cc1ncc(-c2ccnc(Nc3ccc(S(C)(=O)=O)cc3)n2)n1C(C)C` here?
Answer: -48.8% (active)

Question: `Nc1ncnc2c1ncn2C1(CO)OCC(O)C(O)C1O` (stereo unspecified) was tested. Which growth did it give?
Answer: 108%

Question: `FC(F)(F)c1[nH]ncc1-c1nc2c(N3CCCCC3)cc3[nH]ncc3c2c2c1CCCC2` was tested. Which growth did it give?
Answer: -25.6% (active)

Question: With `CC(=O)Nc1ccc2oc(=O)ccc2c1` as the molecule, how does the growth read?
Answer: 83%

Question: For `O=S(=O)(NCl)c1ccccc1`, which growth is on record?
Answer: 108%

Question: For `Cc1ccc(-c2nc(/C=C3/C(=O)Nc4ccccc43)c3ccccn23)cc1`, which growth is on record?
Answer: 69.6%

Question: For `CNc1ccc(Br)c2c1C(=O)c1ccccc1C2=O`, which growth is on record?
Answer: 112%

Question: With `CCCCCCCCCCCCCCCC[N+](C)(C)CCN(Cc1ccc(OC)cc1)c1ncccn1` as the molecule, how does the growth read?
Answer: -49.2% (active) and -52.1% (active)

Question: For `N=c1c(S(=O)(=O)c2ccccc2)cc2c(=O)n3ccccc3nc2n1C1CCCC1`, which growth is on record?
Answer: 88.1%

Question: `COc1cc(/C=C/C(=O)/C=C(O)/C=C/c2ccc(OC(=O)C34CC5CC(CC(C5)C3)C4)c(OC)c2)ccc1OC(=O)C12CC3CC(CC(C3)C1)C2` was tested. Which growth did it give?
Answer: 108%

Question: Which growth does the source give for `NC(CSSCC(N)C(=O)O)C(=O)O` (stereo unspecified) here?
Answer: -17% (active)

Question: With `NC(=O)c1c(NC(=O)c2ccccc2)sc2c1CCC(=O)C2` as the molecule, how does the growth read?
Answer: -5.34% (active)

Question: With `COC(=O)[C@H](Cc1cnc[nH]1)NC(=O)[C@@H](NC(=O)Nc1cc(C(F)(F)F)cc(C(F)(F)F)c1)C(C)C` as the molecule, how does the growth read?
Answer: -60.9% [100 µM] (active)

Question: Which growth does the source give for `CCCCCCCCCC[N+](C)(C)C` here?
Answer: -31.3% (active)

Question: `CC(=O)OC[C@H]1OC(Sc2sc(C(=O)c3ccc(C)cc3)c(N)c2-c2nc3ccccc3s2)[C@H](OC(C)=O)[C@@H](OC(C)=O)[C@@H]1OC(C)=O` (stereo partly specified) was tested. Which growth did it give?
Answer: 75.4%

Question: `Cc1ccc(-c2nc(SCC(=O)c3ccccc3)nc(Nc3ccc(S(N)(=O)=O)cc3)c2C#N)cc1` was tested. Which growth did it give?
Answer: 113%

Question: Which growth does the source give for `CC1=CC(=O)c2ccccc2C1=O` here?
Answer: 111%
